Data on 36 molecules can be found in ChEMBL document CHEMBL3433997, “St. Jude Leishmania screening dataset” (2016).

The inhibition is the drop in the measured response relative to a control, in per cent.

Holding throughout (type): functional
For assay [1], the target named is Solute carrier family 2, facilitated glucose transporter member 1 (Homo sapiens) (UniProt P11166). Put plainly: ST_JUDE_LEISH: Cytotoxicity at 2uM final concentration against transgenic Leishmania Mexicana promastigotes LmGLUT1 that are glucose transport deficient and complemented with the human glucose transporter GLUT1. Activity is measured by DNA content using SYBR green in vitro.

For assay [2], the target named is Hexose transporter 1 (Plasmodium falciparum) (UniProt O97467). Put plainly: ST_JUDE_LEISH: Cytotoxicity at 2uM final concentration against transgenic Leishmania Mexicana promastigotes LmPfHT that are glucose transport deficient and complemented with the Plasmodium falciparum hexose transporter. Activity is measured by DNA content using SYBR green in vitro.
Assay [3] deals with Glucose transporter (Leishmania mexicana) (UniProt O61059). Put plainly: ST_JUDE_LEISH: Cytotoxicity at 2uM final concentration against transgenic Leishmania Mexicana promastigotes LmGT2 that are glucose transport deficient and complemented with the L. Mexicana glucose transporter 2. Activity is measured by DNA content using SYBR green in vitro.

Structures are written as SMILES.

Solute carrier family 2, facilitated glucose transporter member 1 (Homo sapiens), sequence (P11166 whole entry): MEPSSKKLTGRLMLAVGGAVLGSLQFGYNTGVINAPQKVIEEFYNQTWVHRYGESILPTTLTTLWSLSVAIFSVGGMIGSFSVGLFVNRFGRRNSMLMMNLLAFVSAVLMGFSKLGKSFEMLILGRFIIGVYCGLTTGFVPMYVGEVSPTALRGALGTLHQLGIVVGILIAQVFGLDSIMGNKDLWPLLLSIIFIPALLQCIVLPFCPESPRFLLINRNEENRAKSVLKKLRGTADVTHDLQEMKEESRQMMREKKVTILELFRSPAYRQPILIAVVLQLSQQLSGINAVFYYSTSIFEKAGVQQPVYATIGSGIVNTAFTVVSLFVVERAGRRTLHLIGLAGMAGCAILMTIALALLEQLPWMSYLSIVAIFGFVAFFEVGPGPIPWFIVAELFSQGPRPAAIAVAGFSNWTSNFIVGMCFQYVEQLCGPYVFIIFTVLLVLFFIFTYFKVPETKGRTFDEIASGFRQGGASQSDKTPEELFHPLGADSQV

For `Cc1nc(N)nc(N)c1CCCOc1ccccc1Br`, the inhibition was 5.7% in assay [1], 8.36% in assay [2] and 2.57% in assay [3].
The corresponding values for `CN(c1ccc(NC(=O)Nc2cc(C(C)(C)C)on2)cc1)c1ccnc(NCCN2CCOCC2)n1` are 32.3%, 57.4% and 5.4%.
With `COc1ccc2nc(C)cc(N/N=C/c3ccc([N+](=O)[O-])o3)c2c1`, the inhibition was determined as 3.7% in assay [1], 6.04% in assay [2] and 0.72% in assay [3].
The like results for `Cc1cccc2nc(-c3cccc(-c4ccc(NC(=O)CCc5c[nH]cn5)cc4)c3)[nH]c12` were, in that order, 7.76%, 9.49% and 8.27%.
The like results for `CC(=O)N(C)c1ccc(C(=O)Nc2cccc(-c3cccc(-c4nc5cc(C(F)(F)F)ccc5[nH]4)c3)c2)cc1` were, in that order, 8.18%, 7.82% and 5.77%.
The corresponding values for `O=C(NC1c2ccccc2Oc2ccccc21)c1ccccc1O` are -3%, -0.11% and -0.01%.
As for `C=CCn1c(=N)n(CC(O)c2ccc(Cl)c(Cl)c2)c2ccccc21` (stereo not drawn), the inhibition was found to be 2.79% in assay [1], 3.84% in assay [2] and 0.9% in assay [3].
Take `Cc1nc(-c2ccc(-c3ccc(NC(=O)c4coc5ccc(N6CC(C)N(C)C(C)C6)cc45)cc3)c(C)c2)no1` (stereo not drawn): the inhibition in assay [1] was -0.52%; in assay [2], 0.17%; in assay [3], 3.28%.
The like results for `CCOC(=O)c1c(SCc2cccc(F)c2F)[nH]c2ccccc2c1=O` were, in that order, 0.37%, -0.99% and 1.97%.
The like results for `O=S(=O)(NCCN1CCCC1)c1ccc(-c2ccc(CNC3Cc4ccccc4C3)cc2)cc1` were, in that order, 2.13%, 0.85% and -2.78%.
The corresponding values for `CN(C)Cc1ccc(-c2cccc(NC(=O)c3cccc(Cl)c3)c2)cc1` are 2.44%, 1.66% and 1.39%.
Take `Cc1ccc(C)c(NC(=O)NCCNc2ccnc(Nc3ccc(F)cc3)n2)c1`: the figures for the inhibition in assay [1], in assay [2] and in assay [3] were 17%, 13.1% and 6.47%, respectively.
The like results for `Fc1ccc2c(NN=CC=Cc3ccccc3)ccnc2c1` were, in that order, 12.7%, 9.84% and 11.3%.
The like results for `O=C(Nc1cc(C(F)(F)F)cc(C(F)(F)F)c1)N1CCC(CCN2CCC(c3c[nH]c4ccccc34)CC2)CC1` were, in that order, 5.87%, 4.12% and 4.71%.
The like results for `CC(=O)Nc1ncc(C(=O)Nc2cccc(-c3ccc(-c4nc5cc(C(F)(F)F)ccc5[nH]4)s3)c2)s1` were, in that order, 3.37%, 4.16% and 3.18%.
Take `O=C(CSc1nccn1C1CCCC1)Nc1cc(C(F)(F)F)ccc1Cl`: the figures for the inhibition in assay [1], in assay [2] and in assay [3] were 1.51%, 2.58% and 2%, respectively.
The corresponding values for `O=C(CCCCCNC(=O)c1ccc(O)c(-c2ccc(Cl)c(Cl)c2)c1)NC1CCCc2ccccc21` (stereo not drawn) are 2.15%, 2.14% and 2.15%.
Regarding `CCOC(=O)C1=C(C)NC(C)=C(C(=O)OCC)C1(C(=O)OCc1ccccc1)c1cccc(C(F)(F)F)c1`, the inhibition in assay [1] stood at 2.88%; in assay [2], 3.39%; in assay [3] it was 4.11%.
Take `CCCNC(=O)c1ccc(N2CCC(c3ccccc3C)CC2)nc1`: the figures for the inhibition in assay [1], in assay [2] and in assay [3] were 0.89%, 0.25% and 0.97%, respectively.
The corresponding values for `O=C(N[C@H]1CCN(Cc2ccc(OCCCN3CCCCC3)cc2)C1)c1ccc(Cl)c(Cl)c1` are 2.14%, 3.98% and 3.42%.
The like results for `Cc1cc(NCCCCCCNc2cc(C)nc3c(C)cccc23)c2cccc(C)c2n1` were, in that order, 3.76%, 7.91% and 0.85%.
Regarding `FC(F)(F)c1ccc(Nc2nnnc3ccccc23)cc1`, the results for the inhibition in assay [1], in assay [2] and in assay [3] were 7.74%, 7.45% and 6.1%, respectively.
The like results for `O=C(/C=C/c1ccc(Cl)c(Cl)c1)NCCCCCCN1CCCN(C(=O)Nc2cccc(C(F)(F)F)c2)CC1` were, in that order, 5.59%, 4.35% and 0.59%.
The corresponding values for `CC(C)C(C(=O)n1cc2c(ccc3nc(N)nc(N)c32)n1)C(C)C` are 8.32%, 11% and 3.51%.
The like results for `O=C(Nc1ccc(OC2CCN(Cc3ccc(F)cc3)C2)c(Cl)c1)c1ccc(F)cc1` (stereo not drawn) were, in that order, -0.04%, -0.69% and -1.62%.
On to `CN(C)c1cc(NC(=O)Nc2ccc(SC(F)(F)F)cc2)c2ccccc2n1`, for which the values for the inhibition in assay [1], in assay [2] and in assay [3] were -0.23%, 0.11% and 0.58%, respectively.
The corresponding values for `Cc1c(C)c2c(c(C)c1O)CCC(C)(CCC(=O)O)O2` (stereo not drawn) are 0.86%, 2.15% and 1.82%.
The corresponding values for `Cc1cc(=O)c(C2CCC(c3ccc(Cl)cc3)CC2)c(C)[nH]1` (stereo not drawn) are 2.3%, 2.51% and 2.37%.
As to `CN1CCC(N(C)C(=O)C=Cc2cn(-c3ccccc3)nc2-c2cc3ccccc3o2)CC1`, the inhibition in assay [1] was 3%; in assay [2], 1.17%; in assay [3], -0.25%.
For `CC(C)CNc1nc(N)nc2ccc3c(ccn3CC(C)C)c12`, the inhibition in assay [1] was 1.7%; in assay [2] it was -0.47%; in assay [3], -0.02%.
Take `CC(CNC(=O)[C@H]1CNCCN1C(=O)CCCc1ccccc1)c1ccccc1` (stereo partly drawn): the inhibition in assay [1] is 0.97%; in assay [2], -1.25%; in assay [3], -0.23%.
On to `N=C(N)Nc1nc(-c2ccc(NC(=N)N3CCC[C@H]3CN3CCCC3)cc2)cs1`, for which the inhibition is -0.01% in assay [1], -0.2% in assay [2] and -0.7% in assay [3].
The like results for `Cc1cc(NC(=O)c2ccco2)ccc1OC1CCN(Cc2ccc(F)cc2)CC1` were, in that order, 4.89%, 3.02% and 1.98%.
For `O=C(Cc1cccnc1)N(Cc1ccc(-c2ccc(CNCc3cccnc3)cn2)cc1)C1CCN(Cc2ccccc2)CC1`, the inhibition was -1.34% in assay [1], -0.95% in assay [2] and -1.68% in assay [3].
With `CCCCCCCc1c(C)[nH]c2ccc(F)cc2c1=O`, the results for the inhibition in assay [1], in assay [2] and in assay [3] were -0.05%, 0.32% and -0.32%, respectively.
The like results for `CC(C)NCc1ccc(-c2ccc(NC(=O)c3cccc(C#N)c3)cc2)cc1` were, in that order, 1.38%, 1.38% and -1%.
